Bioassay records: PubChem, National Center for Advancing Translational Sciences (NCATS)
Sampled rows, rich in hits. Any-hit rate of the full collection: about 4.7%.
TRHR ag: agonists of human TRH receptor; P34981; TRHR cells, calcium flux fluo-8, FDSS agonist mode; activation, % at 2 µM; 0.18% of 360,000 active; note: 0% is about no effect
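Read-out: compound-evoked intracellular calcium rise in TRHR cells, fluo-8 dye, kinetic FDSS fluorescence at 1 s/cycle following a 10-cycle baseline. Cells cultured overnight before dye loading (30 min–1.5 h, RT).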
D1 agonist: activates the human D1 dopamine receptor; P21728; HEK293 T-REx D1 cells, calcium flux, agonist mode; activation, % at 2 µM; 1% of 360,000 active; AID 504660; note: 0% is about no effect
Target sequence (P21728 whole entry, looked up): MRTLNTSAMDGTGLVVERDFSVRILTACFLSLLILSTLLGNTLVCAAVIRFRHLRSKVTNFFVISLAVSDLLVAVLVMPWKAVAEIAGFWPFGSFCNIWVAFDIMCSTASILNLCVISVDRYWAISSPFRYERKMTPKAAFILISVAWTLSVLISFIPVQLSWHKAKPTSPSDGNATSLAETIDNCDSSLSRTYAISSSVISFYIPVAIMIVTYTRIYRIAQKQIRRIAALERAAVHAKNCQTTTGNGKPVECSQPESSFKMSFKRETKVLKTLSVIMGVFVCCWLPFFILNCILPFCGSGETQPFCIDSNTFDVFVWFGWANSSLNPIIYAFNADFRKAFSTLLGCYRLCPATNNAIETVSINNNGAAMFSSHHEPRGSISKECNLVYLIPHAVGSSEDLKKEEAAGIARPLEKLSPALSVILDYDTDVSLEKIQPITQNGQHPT
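Tetracycline-induced HEK293 TREx D1 cells, force-coupled to calcium signalling, were dye-loaded with a no-wash calcium kit. Compound was pin-added after a 10 s baseline. Fluorescence was read kinetically at 1 cycle/s for 180 s, with calcium rises flagged as agonism.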
D1 PAM: potentiators of human D1 dopamine receptor; P21728; HEK293 TREx D1 cells, calcium flux, dopamine EC20 potentiation; potentiation, % at 10 µM; 0.036% of 360,000 active; AID 504651; in the data active = potentiation above about 30%; note: 0% is about no effect
D1 antag: antagonists of human D1 dopamine receptor; P21728; HEK293 TREx D1 cells, calcium flux, dopamine EC80; stronger effect = lower value; activity change, negative = inhibition, % at 10 µM; 3.2% of 360,000 active; in the data active = activity change below about -30%; note: % is set by controls: 0 for no effect and ±100 for the full control effect
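Cells carrying a force-coupled, tetracycline-inducible human D1 receptor report calcium flux. Each well gets a 10 s baseline, compound with 180 s monitoring, then an EC80 dopamine stimulus with a second 180 s kinetic read.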
TRHR enhancer: allosteric enhancers of human TRH receptor; 0.66% of 360,000 active; enhancement, % at 2 µM; AID 493056; TRHR cells, fluo-8 calcium fluorescence, EC20 TRH enhancement; P34981; in the data active = enhancement above about 30%; note: 0% is about no effect
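TRHR-expressing cells loaded with fluo-8 calcium dye were read kinetically (ex 480/em 530) during compound addition, then stimulated with an EC20 of TRH (10 nM final). Enhancement of the Gq-mediated intracellular calcium response was scored.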
* hit, by the source's call; x = no result shown; ! = not confirmed by another sample. Cut-off read from the data, not from the text of the source, unless noted: active = activation above about 30%; inactive = the rest.

SMILES	TRHR ag	D1 agonist	D1 PAM	D1 antag	TRHR enhancer
Cc1ccc(CSCC(=O)N(C)CC(=O)Nc2ccccc2Cl)cc1	-0.2	1.1	-4.7	-33.0*	-2.2
Cc1ccc2c(c1)cc1c(=O)n(CC(=O)NCc3ccco3)nc(C)n12	-0.4	0.3	-3.4	17.9	21.6
CCOC(=O)c1cccc(NC(=O)c2ncoc2-c2ccco2)c1	-0.7	15.7	-0.8	-38.7*	4.1
CC(C)(C)c1ccc(C(=O)CS(=O)(=O)c2ccccc2)cc1	0.7	5.6	-6.0	-38.1*	-1.3
CCOC(=O)CN(C(=O)CSc1nnc(-c2cccc(OC)c2)o1)c1ccc(F)cc1	-1.4	56.1*	0.3	-22.4	10.6
Oc1c(C(c2ccccc2)N2CCN(c3cccc(Cl)c3)CC2)sc2nc(-c3ccco3)nn12 (stereo not given)	-0.6	-0.8	3.5	x	18.9
O=C1c2cccc3c(O)ccc(c23)C(=O)N1c1ccc(Cl)cc1	-0.5	470.1*	18.6	7.7	12.4
O=c1[nH]c(SCc2ccc(F)cc2)nc2c1CCCC2	0.1	2.7	2.6	-3.5	-1.9
O=C(O)c1ccc(S(=O)(=O)NCc2cccnc2)cc1	0.3	1.7	-1.9	2.4	35.4*
O=C(c1n[nH]c2ccccc12)N1CCOCC1	0.2	-0.7	-8.3	x	-24.3
O=C(NCCS(=O)(=O)c1ccc(Br)cc1)c1ccc(Cl)cc1Cl	-0.6	0.9	-7.7	-39.1*	-1.0
Cc1ccc(NC(=O)COC(=O)Cc2ccsc2)c(C)c1	-1.5	0.0	-2.5	-33.9*	16.9
Cc1c(C(=O)NCc2ccco2)oc2c(F)cccc12	0.3	0.6	-6.7	-20.1	37.0*
CC(C)(C)OC(=O)n1c2ccsc2c2cnn(Cc3ccccc3F)c(=O)c21	-2.8	0.2	4.8	10.4	-1.7
CCN(CC)c1ccc(N)cc1S(=O)(=O)Nc1ccc(OC)cc1	-0.5	0.8	-6.1	0.8	-0.9
O=S(=O)(c1ccc(F)cc1)N1CCC(n2c(C(F)(F)F)nc3cccnc32)CC1	0.2	5.2	-2.6	-5.8	-6.3
Cc1cc(NS(=O)(=O)c2ccc(NC(=O)COc3ccc(Br)cc3C)cc2)no1	-1.1	1.2	-1.1	4.1	3.6
COc1ccc(C(CNC(=O)c2oc3ccc(C)cc3c2C)N2CCOCC2)cc1 (stereo not given)	-0.6	0.6	1.5	19.7	-0.9
Cc1ncc([N+](=O)[O-])n1CCOC(=O)NC(Nc1ccc(F)cc1)C(Cl)(Cl)Cl (stereo not given)	-0.4	3.8	6.3	1.6	-6.3
CCc1ccc2occ(CC(=O)NCc3ccccc3)c2c1	-1.3	49.0*	-0.3	-12.9	10.2
O=C(CSc1ccccc1)N1CCN(c2ccccc2)CC1	2.4	-1.2	-5.0	-33.7*	-1.1
c1coc(CNc2ncnc3nc[nH]c23)c1	0.6	2.9	0.3	0.5	-0.4
COc1ccc(CNC(=O)C2CCN(S(=O)(=O)c3cccc(-c4noc(C)n4)c3)CC2)cc1	-0.5	0.7	-2.4	4.2	-1.7
CN(C)CCCN(C(=O)CCc1ccccc1)c1nc2ccc(Cl)cc2s1	6.6	31.4*	-8.5	-8.3	4.4
COc1ccc(-n2c(SCc3ccccc3F)nc3c([nH]c4ccccc43)c2=O)cc1OC	0.6	1.8	-2.1	17.8	7.0
SMILES	TRHR ag	D1 agonist	D1 PAM	D1 antag	TRHR enhancer
COc1ccc(CNC(=O)CS(=O)(=O)c2cccc3nsnc23)cc1	-0.1	0.3	-1.7	26.9	-9.1
O=C(NCc1ccccc1)c1cc2ccc3cccnc3c2[nH]1	0.6	0.8	1.6	2.5	31.1*
Cc1ccc2c(c1)N(C(=O)CCC(=O)NCCN1CCOCC1)CC(C)O2 (stereo not given)	-0.1	0.4	-5.2	-36.3*	-3.3
Cc1ccc(NC(=O)C2CCCN(c3nnc(-n4c(C)ccc4C)s3)C2)c(C)c1 (stereo not given)	-2.2	6.8	-2.3	-4.2	-1.4
Cc1ccc(NC(=O)c2sc3nc(-c4ccc(F)cc4)cn3c2C)c(C)c1	-0.1	0.4	-1.5	-0.2	1.4
C=CCn1c(CNC(=O)c2cccs2)nnc1SCc1ccc(Cl)cc1Cl	-0.6	59.7*	-2.5	3.5	10.1
Cc1c(-c2nc(-c3ccc4c(c3)OCO4)no2)nnn1-c1ccc(C(C)C)cc1	0.1	3.1	-1.3	-4.1	1.7
CC(=O)Nc1cc[n+](CC(=O)c2ccc(Cl)cc2)cc1	0.7	1.8	0.7	-32.6*	0.9
CN(C)CC/C=C1\c2ccccc2Sc2ccc(Cl)cc21	0.6	22.4	-3.0	-81.9*	-0.9
CCOC(=O)c1ccccc1NC(=O)Cn1c2ncccc2c(=O)n1-c1ccccc1	-0.4	4.3	-4.2	9.8	4.4
COC(=O)c1ccccc1NC(=O)C1CCCC1	-1.1	3.4	-2.5	-22.4	2.3
O=C1CCNc2ccc(-c3ccccc3)cc21	17.2	68.1*	-8.1	-12.9	9.2
CC(=O)c1cccc(Nc2c3c(nc4nc(-c5cccs5)nn24)CCCC3)c1	-1.0	3.2	-1.6	-16.3	3.1
N#C/C(=C/c1cc[nH]c1)C(N)=S	-0.1	2.2	-5.3	-1.0	32.7*
O=C(Nc1ccc(N2CCN(C(=O)c3ccccc3F)CC2)cc1)c1ncn[nH]1	-0.2	2.4	0.3	3.2	33.5*
O=C(COc1cccc(C(F)(F)F)c1)N1CCN(c2ccc(O)cc2)CC1	0.2	6.0	8.7	-3.5	-3.7
CC(=O)NCCOc1cccc2ccccc12	-1.8	5.7	-7.2	-2.0	2.6
CN(CC1COc2ccccc2O1)C(=O)c1cc(COc2c(F)cccc2F)on1 (stereo not given)	1.0	18.2	-3.3	-46.3*	0.3
Cc1ccc2nc(N(CCCN(C)C)C(=O)CCc3ccccc3)sc2c1	1.2	15.6	-0.1	-2.3	4.5
COC(=O)c1sccc1NC(=O)Nc1ccc(C(C)=O)cc1	0.0	-0.6	0.1	-33.3*	-2.0
CCOc1ccc(N2CC(C(=O)N3CCCCCC3)CC2=O)cc1 (stereo not given)	-0.1	0.2	3.8	1.7	5.4
Cc1ccc(/C=N/NC(=O)C(=O)N/N=C/c2ccc(C)o2)o1	-1.8	-0.7	-2.3	-30.8*	0.7
CCOC(=O)CC(NC(=O)Cn1nnc(-c2ccccc2C)n1)c1ccc(OC)cc1 (stereo not given)	1.3	31.4*!	-8.7	-19.0	-0.9
O=C(CCC(=O)Nc1cccc2ccccc12)N/N=C/c1ccco1	0.0	-0.9	-1.8	13.7	-3.7
COc1cc([N+](=O)[O-])cc(/C=C2/SC(=S)N(Cc3ccccc3)C2=O)c1O	24.1	110.3*	-0.1	-2.7	2.0
